About 6,200 (11%) of roughly 59,000 compounds were called active. About 9% were inconclusive and are not listed. Cut-off read from the data, not from the text of the source: active = max dye-equivalent concentration above about 10 nM; inconclusive = mostly about 1.1 nM to 9.6 nM; inactive = weaker than that. What follows is part of a selection rich in actives, with near analogues and random picks from the rest.
Experiment: qHTS Assay for Spectroscopic Profiling in 4-MU Spectral Region
Conditions: compound autofluorescence, 340/450 nm, 4-MU equivalents; active compounds read high
How it was run: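 Compounds in 100 mM Tris, pH 8.0, incubated 15 min at room temperature, then fluorescence read at 340 nm excitation/450 nm emission. Signal converted to 4-MU dye-equivalent concentration using an on-plate six-point 4-MU standard curve.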

| Compound | max dye-equivalent concentration |
| --- | --- |
| CC(=O)c1cc(C#N)c(SCC(=O)C(C)(C)C)nc1C | inactive |
| CCc1nnc(NS(=O)(=O)c2ccc(NS(=O)(=O)c3ccccc3)cc2)s1 | inactive |
| Cc1ccc(N(C(=O)CC2NC(=O)NC2=O)C2(C(=O)NC3CCCC3)CCCCC2)cc1 (stereo not drawn) | inactive |
| Cc1ccccc1CSc1nnc(-c2cccnc2)n1N | inactive |
| CCOC(=O)N1CCN(CC(=O)n2c(C)c(C)c3ccccc32)CC1 | inactive |
| Cn1cc(-c2nc3cnc(N4CCNCC4)nc3n(CCc3ccccc3)c2=O)c2ccccc21 | inactive |
| Cc1cc(NC(=O)COC(=O)c2ccc(F)c(S(=O)(=O)N3CCOCC3)c2)no1 | inactive |
| O=C(Cn1[nH]c(=O)c2ccccc2c1=O)Nc1cccc(-c2nnc3n2CCCCC3)c1 | inactive |
| CCOC(=O)C1CCN(Cc2coc3ccc(Cl)cc3c2=O)CC1 | inactive |
| N#CCCN(CCC#N)c1nnc(-c2ccccc2)s1 | inactive |
| COc1ccc2oc(=O)c(C(=O)O)cc2c1 | inactive |
| Cc1cnc(CNc2cc(-c3c(C)noc3C)ncn2)cn1 | 18 nM (active) |
| COc1ccc(NC(C)=O)cc1NC(=O)CN1CCN(C2c3ccccc3-c3ccccc32)CC1 | inactive |
| Cc1ccc(CC2CC(=O)N(c3ccc4c(c3)OCCO4)C2=O)cc1 (stereo not drawn) | inactive |
| O=C(c1cccc(F)c1)N1CCC2(CCCN(Cc3ccncc3)C2)CC1 | inactive |
| Cc1ccc2nc(NCCCNC(=O)c3cnccn3)c(C#N)cc2c1 | 160 nM (active) |
| CS(=O)(=O)N1CCC[C@@]2(CCN(c3ccncc3)C2)C1 | inactive |
| Cc1ccc(CNC(=O)CN2CCN(Cc3ccc(Cl)cc3)C2=O)cc1 | inactive |
| COc1cccc(Cn2c(=O)cnc3cncnc32)c1 | inactive |
| O=C(COC(=O)C12CC3CC(CC(C3)C1)C2)NCc1ccco1 | 23 nM (active) |
| Cc1ccc(S(=O)(=O)N2CCC(C(=O)N[C@@H](C)C(=O)NCCc3ccccc3)CC2)cc1 | inactive |
| O=c1c2[nH]c3ccc(Cl)cc3c2ncn1Cc1ccccn1 | inactive |
| O=C(O)c1cscn1 | inactive |

| Compound | max dye-equivalent concentration |
| --- | --- |
| COC(=O)c1ccc2c(c1)S(=O)(=O)NC(=NCCCN1CCOCC1)S2 | inactive |
| CCC(=O)Nc1nc2ccccc2n1Cc1ccccc1C | inactive |
| CNC(=O)CSc1nnnn1-c1ccc(C)cc1C | inactive |
| COC(=O)c1sc(=S)n(-c2ccccc2)c1N | inactive |
| COc1ccc(-c2nn(-c3ccccc3)cc2C(=O)Nc2nc(CC(C)=O)ns2)cc1 | inactive |
| CC(=O)Nc1ccc(S(=O)(=O)Nc2cccc(NC(=O)C(C)(C)C)c2)cc1 | inactive |
| COc1ccc(S(=O)(=O)Nc2ccc3c(c2)OCO3)cc1Cl | inactive |
| CN1CCCC(OC(=O)COc2ccc(Br)cc2)C1 (stereo not drawn) | inactive |
| COC(=O)c1cc(C(=O)OC)cc(N2C(=O)CC(N3CCN(c4ccccc4)CC3)C2=O)c1 (stereo not drawn) | inactive |
| CCOC(=O)N1CCC(NC(=O)C(C)n2c3ccccc3c3cnn(C)c(=O)c32)CC1 (stereo not drawn) | inactive |
| CCn1c(=N)c(C(=O)NCCCOC)cc2c(=O)n3cccc(C)c3nc21 | 12000 nM (active) |
| CC(=NCC1CCCO1)c1c(O)[nH]c(=O)[nH]c1=O (stereo not drawn) | inactive |
| COC(=O)[C@@H]1[C@H]2C[C@H]3c4[nH]c5cc(OC)ccc5c4CCN3C[C@@H]2C[C@@H](OC(=O)c2cc(OC)c(OC)c(OC)c2)[C@@H]1OC | inactive |
| Cc1cccc(NC(=O)CSc2nnc(CCCCCNC(=O)OC(C)(C)C)o2)c1C | inactive |
| COc1ccc(C(=O)OCC(=O)c2ccc(C)c(S(=O)(=O)N3CCOCC3)c2)cc1OC | inactive |
| CCCc1nc2c3cnn(-c4cccc(Cl)c4)c3ncn2n1 | inactive |
| Cc1c(O)c(Br)c(C)c(O)c1Br (tested in a mixture with another compound) | inactive |
| CCc1nc(N2CCN(c3nc(C)cc(C)n3)CC2)c2oc3ccccc3c2n1 | inactive |
| O=C(Nc1cccc(OCC(=O)N2CCOCC2)c1)C1CCCCC1 | inactive |
| O=C(O)CSCc1nc2ccccc2s1 | inactive |
| Nc1ccc(SCCN2C(=O)c3ccccc3C2=O)cc1 | inactive |
| O=C1CC(c2cccc(Br)c2)C2=C(CCCC2=O)N1 (stereo not drawn) | 43 nM (active) |
| CC1Cc2ccccc2N1C(=O)CSc1nc2ccccc2o1 (stereo not drawn) | inactive |

| Compound | max dye-equivalent concentration |
| --- | --- |
| N=C(CC(=O)Nc1ccccn1)c1ccccc1 | inactive |
| O=C(Nc1ccn(Cc2ccc(F)cc2)n1)c1ccncc1 | inactive |
| O=C(OC(C(=O)NC1CCCC1)c1ccc(F)cc1)c1ccno1 (stereo not drawn) | inactive |
| CC(C)Cn1c(N)c(C(=O)NCc2cccs2)c2nc3ccccc3nc21 | 280 nM (active) |
| CCOC(=O)c1c(C)[nH]c(C(=O)NCc2ccccc2OC)c1C | inactive |
| COCCNC(=O)CSc1nc2c(n1-c1ccccc1)CCCC2 | inactive |
| COc1ccc2nc(N3CCCC(O)C3)c(C#N)cc2c1 (stereo not drawn) | 170 nM (active) |
| COC(=O)Nc1ncc(CN2C(=O)c3ccccc3C2=O)s1 | inactive |
| Cc1ccc(NC(=O)CCN2CCc3ccccc3C2)cc1 | inactive |
| CCCCn1c(CN2CCN(CCO)CC2)nc2ccccc21 | inactive |
| O=C(CCc1ccccc1)Nc1cccc(-c2nnc(-c3ccco3)o2)c1 | inactive |
| CCOC(=O)N1CCN(C(=O)CNC(=O)Cc2ccc(Cl)cc2)CC1 | inactive |
| Cc1cccc(OCc2nnc(SCn3nnc4ccccc4c3=O)o2)c1 | inactive |
| O=C(Oc1ccc2c(c1)CN(Cc1ccccc1)CO2)c1ccccc1 | inactive |
| CCc1c(C)sc(NC(=O)c2ccc(Br)o2)c1C(=O)OC | 96 nM (active) |
| CCOC(=O)N1CCC(NC(=O)CN2C(=O)COc3ccc(C(C)(C)C)cc32)CC1 | inactive |
| COc1ccc(CN2CC(C(=O)NCCN3CCN(c4ccccc4F)CC3)CC2=O)cc1 (stereo not drawn) | inactive |
| CCn1c(Cc2ccccc2)nnc1SCc1nc2ccccc2c(=O)[nH]1 | inactive |
| COc1ccc2[nH]c(=O)c(-c3noc(-c4ccc(F)cc4)n3)cc2c1 | 12 nM (active) |
| O=C(Nc1c(Cl)cccc1Cl)C1CCC1 | inactive |
| COC(=O)[C@H](Cc1ccccc1)NC(=O)N1CC(C)OC(C)C1 (stereo partly drawn) | inactive |
| COC(=O)c1cccc(NC(=O)CSc2nc(C)cc(=O)[nH]2)c1 | inactive |
| CCC(c1nnnn1Cc1ccco1)N(Cc1cc2cc(OC)ccc2[nH]c1=O)C1CCCCC1 (stereo not drawn) | 22 nM (active) |

| Compound | max dye-equivalent concentration |
| --- | --- |
| CCc1ccc(Nc2ncc3c(n2)CC(c2ccco2)CC3=O)cc1 (stereo not drawn) | 38 nM (active) |
| Cc1ccc(OCCCC(=O)N2CCOCC2)c(C)c1 | inactive |
| Cc1cc(NC(=O)CN2CCC(O)(c3cccc(F)c3)CC2)no1 | inactive |
| CC1CCc2c(sc3c2C2=NS(=O)(=O)CCN2C=N3)C1 (stereo not drawn) | 26 nM (active) |
| Cn1c(=O)[nH]c(=O)c2c1nc(Br)n2CCCCSc1nc2ccccc2o1 | inactive |
| Cc1cccc(CNc2cc(-c3ccccc3Cl)ncn2)c1 | inactive |
| CCOc1ccccc1C(=O)NCCCn1ccnc1 | inactive |
| c1ccc(CNc2ncncc2-c2cccnc2)cc1 | inactive |
| Cn1c(=O)c2c(nc(NCCc3ccccc3)n2Cc2ccccc2)n(C)c1=O | inactive |
| Cc1noc(C)c1CSc1nnc2ccc3ccccc3n12 | inactive |
| C=CCn1c(COc2ccccc2C)nnc1SCC(=O)O | inactive |
| COc1ccc(-c2ccc(-c3noc(-c4ccncc4)n3)c(OC)n2)cc1 | 17 nM (active) |
| C=CCNc1nnc(SCC(=O)N2CCCCC2)c2ccccc12 | 16 nM (active) |
| O=C(Nc1ncccn1)c1cccs1 | inactive |
| Cc1ccc(-c2nc(COC(=O)c3c(C)noc3C)cs2)cc1 | inactive |
| O=C(O)CN1C(=O)CC(Cc2ccccc2)C1=O (stereo not drawn) | inactive |
| Cc1nc2nc(SCC(=O)NCc3ccco3)nn2c(C)c1Cc1ccccc1 | inactive |
| Cn1c(=O)c2c(nc(N3CCCCCC3)n2CC(O)COc2ccc(Cl)cc2)n(C)c1=O (stereo not drawn) | 38 nM (active) |
| O/N=C1\CC2(Cc3nonc31)OCCO2 | inactive |
| O=c1cc(CSc2ccc(Cl)cc2)nc(N2CCOCC2)[nH]1 | inactive |
| O=C1CCC(C(=O)Nc2ccc(OC(F)F)cc2)N1 (stereo not drawn) | 18 nM (active) |
| Cc1cc(=O)n2c3c(cccc13)CCC2 | inactive |
| CCN(CC)c1ccc(C(=O)OCC(=O)c2ccco2)cc1 | inactive |

| Compound | max dye-equivalent concentration |
| --- | --- |
| N#CNC1=NCN(CCc2ccccc2)CN1 | inactive |
| N#Cc1ccc(COC(=O)Cn2nnc(-c3ccccc3)n2)cc1 | inactive |
| CCOc1ccc2cc(C#N)c(SCC(=O)OC)nc2c1 | 37 nM (active) |
| CCOC(=O)c1c(C)oc2ccc(OCC(=O)N(CC)CC)cc12 | inactive |
| COc1ccc(Br)c2c1C[C@H](C(=O)O)CC2 | inactive |
| COc1ccc(Cc2nnnn2CC(=O)O)cc1 | inactive |
| Cc1cccc2cc(C#N)c(N3CCCC3)nc12 | 42 nM (active) |
| COc1ccc(-c2c3c(=O)n(C)c(=O)n(C)c3cn2NC(C)=O)cc1 | 2200 nM (active) |
| CCOc1cc(CN2CCN(C(=O)CC(C)C)CC2)ccc1OC | inactive |
| Cc1cc(=O)[nH]c(SCc2cc(Cl)ccc2OC(F)F)n1 | inactive |
| CCCCn1c(SCC(=O)NCC2CCCO2)nc2ccc(N3CCOCC3)cc2c1=O (stereo not drawn) | 62 nM (active) |
| CC(C)NC(=O)N1CCCC2(CCN(C(=O)c3cccn3C)CC2)C1 | inactive |
| COCCCn1c2nc3ccccc3nc2c2c(=O)n(Cc3ccc(Cl)cc3)c(C)nc21 | 320 nM (active) |
| CCN(CCCCOC(=O)c1ccc(OC)c(OC)c1)C(C)Cc1ccc(OC)cc1 (stereo not drawn) | inactive |
| CCn1c(SCC(=O)NCC2CCCO2)nc2cc(S(=O)(=O)N3CCCCC3)ccc21 (stereo not drawn) | inactive |
| COCC(=O)N1CCC2(CCCN(c3ccccc3)C2)CC1 | inactive |
| Cc1cc(N2CCCC2)n2nc(C)c(-c3ccccc3)c2n1 | 660 nM (active) |
| CCCCNc1nc2ccccc2nc1NS(=O)(=O)c1cccs1 | 45 nM (active) |
| O=C(CCN1C(=O)c2ccncc2C1=O)Nc1ccc2c(c1)OCCO2 | inactive |
| Cc1cccc2nc(CNc3ccc(F)cc3)cn12 | inactive |
| CCN1CCc2c(C#N)c(NCc3ccccc3)nc(NCCO)c2C1 | 430 nM (active) |
